Test results: PubChem BioAssay (NCI)
This is part of a sample that, as a whole, favours compounds with a hit. Of some 83,000 tested, about 20% had one in any assay.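 Percent growth is the endpoint: 0 to 100 indicates growth inhibition (40 means 60% inhibition), 0 means no net growth, and negative values indicate cell death.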 Unmarked numbers belong to inactive results. Activity calls are given as the source filed them. The calls were made as follows: active = growth percent below 10; inactive = the rest.

Tests used:
Experiment in all cases: NCI-60 one-dose screen, 48 h (100 = growth as untreated, 0 = no growth, -100 = all killed)
Details in all cases: 10 µM unless noted
T-47D breast = tested on: T-47D breast
BT-549 breast = tested on: BT-549 breast
MDA-MB-435 melanoma = tested on: MDA-MB-435 melanoma
SW-620 colon = tested on: SW-620 colon
MCF7 breast = tested on: MCF7 breast
HCT-116 colon = tested on: HCT-116 colon
HCC-2998 colon = tested on: HCC-2998 colon
KM12 colon = tested on: KM12 colon

SMILES	growth (T-47D breast)	growth (BT-549 breast)	growth (MDA-MB-435 melanoma)	growth (SW-620 colon)	growth (MCF7 breast)	growth (HCT-116 colon)	growth (HCC-2998 colon)	growth (KM12 colon)
O=C(COc1ccc(C2SCC(=O)N2c2ccccc2)cc1)c1ccccc1 (stereo not drawn)	81.5%	92%	103%	104%	88.3%	94.8%	102%	99.4%
N=c1c2cc(-c3ccccc3)oc2ncn1/N=C/c1ccccc1	94%	92.1%	7.67% (active)	60.1%	50.4%	65%	99%	59%
CN1CCN(c2nc(-c3csc(-c4ccncc4)n3)cc3ccccc23)CC1	55.9%	83.5%	56.2%	74.2%	67.8%	25.4%	48.8%	62.6%
Cn1c2ccc(Br)cc2c2c3c(c4c5cc(F)ccc5oc4c21)C(=O)N(O)C3=O	63%	89.4%	101%	54.5%	41.3%	75%	94.6%	92.6%
Nc1ccc(-c2nnc(SCc3ccc(O)c4ncccc34)n2-c2ccccc2)cc1	15.2%	18.5%	14.8%	19.2%	5.58% (active)	8.87% (active)	29.1%	17.8%
CN(c1ccc(Br)cc1)S(=O)(=O)c1ccc(-c2cnc(C3CC3)o2)cc1	55.1%	19.3%	-12.1% (active)	27.9%	21.1%	14.5%	16.4%	23.2%
O=C(NNc1nc2cc(F)c(F)cc2n2cccc12)c1ncccn1	14.8%	36.8%	26.1%	26.4%	16.9%	31.2%	62.4%	25.6%
NC(=O)c1c(NC(=O)c2cccc(C(F)(F)F)c2F)sc2c1CCC(=O)C2	11.8%	11.4%	12.3%	2.94% (active)	6.11% (active)	7.49% (active)	44.1%	7.39% (active)
O=C(CCCCCCN1CC(=O)N2[C@@H](c3cccc(Br)c3)c3[nH]c4ccccc4c3C[C@H]2C1=O)NO	17.2%	57.9%	14%	15%	21.4%	8.35% (active)	41.6%	28.4%
COc1cccc(/C=C/C(=O)c2ccc(NC(=O)COc3cccc4cccnc34)cc2)c1	82.9%	86.1%	100%	94.3%	52.4%	3.49% (active)	99.3%	96.3%
Cn1cc(-c2nn3c(=O)cc(-c4ccccc4)nc3s2)c2cc(F)ccc21	64.2%	67%	-5.19% (active)	41.9%	34.5%	32.6%	79.5%	55.2%
CCOC(=O)c1c(NCC(=O)Nc2cccc(Cl)c2)sc2c1CCCC2	63.4%	70.1%	-2.01% (active)	76.1%	43%	73.5%	103%	95.8%
Oc1ccccc1-c1nnc(SCc2ccc(O)c3ncccc23)o1	11.6%	32.3%	18.5%	28.2%	6.74% (active)	10.5%	46%	29.3%
COc1ccc([C@H]2c3[nH]c4ccccc4c3C[C@@H]3C(=O)N(C4CCN(Cc5ccccc5)CC4)CC(=O)N23)c(OC)c1	82.8%	86.1%	83.3%	79.9%	51.7%	56.8%	78.1%	79.6%
N/C(=N\c1nc2ccc([N+](=O)[O-])cc2s1)C(Cl)(Cl)Cl	30.7%	93.3%	83.6%	70.5%	40%	53.9%	74%	37.6%
COc1ccc(C2CC(c3ccc(Nc4nc(NCCO)nc(Nc5ccc(Cl)cc5)n4)cc3)=Nc3c(N)nc(N)nc3N2)cc1 (stereo not drawn)	72.1%	77.5%	74.9%	41.2%	-71.8% (active)	-80.3% (active)	93.5%	55.4%

SMILES	growth (T-47D breast)	growth (BT-549 breast)	growth (MDA-MB-435 melanoma)	growth (SW-620 colon)	growth (MCF7 breast)	growth (HCT-116 colon)	growth (HCC-2998 colon)	growth (KM12 colon)
CC(C)C[C@H]1C(=O)O[C@H](C(C)C)C(=O)N(C)[C@@H](C(C)C)C(=O)O[C@H](C(C)C)C(=O)N(C)[C@@H](C(C)C)C(=O)O[C@H](C(C)C)C(=O)N1C	6.43% (active)	17.6%	21.9%	18.2%	13.8%	9.58% (active)	23.1%	16.6%
IP(CCCCCCCCCCSc1n(Cc2ccc3ccccc3c2)c(-c2ccccc2)c(-c2ccccc2)[n+]1Cc1ccc2ccccc2c1)(c1ccccc1)(c1ccccc1)c1ccccc1	-57.4% (active)	-71.4% (active)	-81.7% (active)	-77.8% (active)	-54.2% (active)	-60.9% (active)	-86.8% (active)	-83.3% (active)
Oc1ccc(-c2nnc(SCc3ccc(O)c4ncccc34)o2)cc1	11.1%	12.8%	12.3%	16.3%	2.57% (active)	7.61% (active)	22.5%	9.65% (active)
Cc1ccc(-c2cc3nc(C(Cl)Cl)nc(-c4ccccc4)n3n2)cc1	90.4%	95.8%	91.5%	79.5%	64.1%	82.2%	65.3%	65.8%
Cc1ccc(-c2cc(-c3ccc(N(C)C)cc3)n3c(n2)nc2ccccc23)cc1	6.32% (active)	82.2%	65.3%	80.1%	59.2%	39.4%	80.3%	78.4%
C[C@@H]1C[C@H]2C(=O)OCC(NC(=O)[C@H](Cc3cc(F)cc(F)c3)NC(=O)Nc3ccc(Cl)cc3F)C(=O)N3CCC[C@H]3C(=O)N3CCCC[C@H]3C(=O)N[C@@H](C)C(=O)N2C1 (stereo partly drawn)	28.8%	21.4%	19.9%	37.7%	12.6%	-6.65% (active)	15.8%	36.1%
Cn1cc(-c2nn3cc(-c4ccncc4)nc3s2)c2cc(Cl)ccc21	31.3%	46%	14.5%	18.8%	17%	-52.9% (active)	36.3%	56.5%
O=C(NCCNc1cc(-c2cn(-c3ccccc3)nc2-c2cccc(O)c2)ccn1)Nc1ccc(Cl)c(C(F)(F)F)c1	67.3%	98%	52.8%	46.8%	10.4%	50.6%	-77.7% (active)	37.9%
CC(C)=CCc1c2c(c(O)c3c1O[C@]14C(=C[C@@H]5C[C@H]1C(C)(C)O[C@@]4(C/C=C(/C)C(=O)O)C5=O)C3=O)CC(O)C(C)(C)O2 (stereo partly drawn)	-10.2% (active)	-14.3% (active)	-16% (active)	-44.8% (active)	-41.4% (active)	-69.8% (active)	-84.7% (active)	-68.9% (active)
CCCC(=O)NC(c1cccnc1)c1ccc2c(C)ccnc2c1O (stereo not drawn)	20.7%	26.2%	30.6%	28.6%	-2.74% (active)	16.7%	24%	20%
O=C(/C=C1\C=CN(CCCCO)c2ccccc21)n1ccc2ccccc21	99.6%	112%	106%	104%	95.8%	108%	112%	100%
N#C/C(=C\c1ccc(N2CCCCC2)cc1)C(=O)Nc1sc2c(c1C#N)CCC2	97.7%	108%	90%	100%	87.3%	89.8%	105%	96.5%
Oc1ccc(CSc2nnc(-c3ccc(Cl)cc3)o2)c2cccnc12	18.5%	27.9%	22.3%	17.3%	12.4%	20.8%	29.1%	18.4%
O=c1[nH]c(CNc2ccc(NCc3c(-c4ccccc4)no[n+]3[O-])cc2)nc2c1cnn2-c1ccccc1	42.5%	62.1%	77.8%	92.8%	50.1%	49.6%	84.4%	73.3%
COc1ccc(Cn2cc3c(c2-c2ccccc2)CCCc2cnoc2-3)cc1[N+](=O)[O-]	67.7%	81%	1.77% (active)	41.3%	34.4%	46.9%	85.7%	49.4%
